Screening results: PubChem, National Center for Advancing Translational Sciences (NCATS)
Compounds with a hit are over-represented: about 21% of the library has one in this group of screens.
CHX counter – counter-screen for Shiga toxin inhibitors: cycloheximide protein synthesis inhibition | cell reporter, cycloheximide protein synthesis inhibition counterscreen | max response, % | 300,000 compounds, 12% hits | AID 2314; in the data active means max response mostly above about 13%, no sharp cut-off; inactive means mostly below about 14%; further: read at 38.3 µM for the half of the compounds with a filed dose; 0% is about no effect
NS1 function inh – influenza NS1 inhibition. Potency, µM (top dose mostly 46.1 µM), for inactives: top-dose activity, positive = more growth. 270,000 compounds, 0.4% hits; calls by dose curve; further: potency means the concentration at half of the fitted maximal effect; actives are rising curves; nearly all actives have a fitted effect of over 50% in size
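Compounds were scored for reversing the slow growth caused by influenza A NS1 in S. cerevisiae, measured by optical density at 600 nm. Assay medium contained 2% galactose at pH 6.0; NS1-free yeast of the same strain were the positive control.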
Pf growth 48h – inhibits P. falciparum growth in the first generation, 48 h. 310,000 compounds, 5.9% hits. Potency, µM (top dose mostly 28.7 µM), without a hit: at the highest dose activity change, negative = inhibition, usual class: inhibitors. P. falciparum luciferase growth in erythrocytes, 48 h; further: potency means the concentration at half of the fitted maximal effect; on the % scale 0 is the no-effect control and ±100 the full control effect
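A one-generation exposure of luciferase-tagged malaria parasites in RPMI 1640/Albumax erythrocyte culture, 37 C and 5% CO2. Inhibition is inferred from decreased luminescence after adding detection reagent.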
Shiga inhibitor – blocks Shiga toxin action in Vero cells; Vero cells, Shiga toxin protein synthesis inhibition reporter; inhibition, % at 38.7 µM; 290,000 compounds, 9.2% hits; in the data active means inhibition mostly above about 28%, no sharp cut-off; inactive means mostly below about 43%; further: 0% is about no effect
Pf growth 96h – P. falciparum growth inhibition at 96 hour, primary screen for plastid delayed-death inhibitors | P. falciparum luciferase reporter growth, 96 h | Potency, µM (series often up to 28.7 µM), without a hit: at the top dose activity change, negative = inhibition, hits mostly inhibitors | 320,000 compounds, 6.9% hits | AID 504834; further: potency means the concentration at half of the fitted maximal effect; on the % scale 0 is the no-effect control and ±100 the full control effect
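Plates of compound plus infected erythrocytes (2% hematocrit, 0.05% parasitemia final) incubate 96 hours, 37 C, 5% CO2. Detection reagent added; reduced luminescence from the parasites' luciferase reporter flags inhibition.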
Active calls of the source: *; i = inactive; ? = inconclusive; · = no result shown; [ ] = remark or other dose. Unless noted, the call rests on the fitted dose curve; in most records, active means well fitted inhibition curve with a large enough effect; inconclusive means small, poorly fitted or top-dose-only effect, or another doubt; inactive means no such curve, though single readings can be large or run the other way.

SMILES | CHX counter | NS1 function inh | Pf growth 48h | Shiga inhibitor | Pf growth 96h
CCc1cccc(NC(=O)Nc2ccc3c(c2)OCO3)c1 | 29* | -3% | 56% | 47* | ?
CN(C)/C=N/c1ncc(-c2ncc(C(F)(F)F)cc2Cl)cn1 | 15 | 1% | 17% | 15 | 32%
O=C(/C=C/Nc1ccccc1F)c1cccs1 | 45* | -19% | 148% | 30* | ?
CCOC(=O)c1c(C)[nH]c(C)c1C(=O)Cn1nnc(-c2ccccc2C)n1 | -4 | -55% | -2% | 3 | -21%
Cc1ccccc1C(=O)c1cccn1CC(=O)NCc1ccc(F)cc1 | 20 | 4% | 14% | 21 | 3%
O=C(Cn1ccsc1=NC(=O)c1ccco1)c1ccccc1 | 24* | -2% | 46% | 32 | 40%
CC1CCC(NC(=O)c2ccc(NC(=O)c3ccc(=O)[nH]c3)cc2)CC1 (configuration not stated) | 11 | 16% | 66% | 19 | -19%
COc1cc2ccccc2cc1C(=O)N/N=C/c1ccc2c(c1)OCO2 | 4 | 0% | 8% | 7 | -3%
NC(=O)c1cc(S(=O)(=O)N2CCN(c3cccc(Cl)c3)CC2)cs1 | 8 | 3% | -10% | 2 | 1.2µM*
COc1ccc(-c2nc3ccc(C)cc3c(=O)o2)cc1OC | 1 | 4% | 8% | · | ?
CCc1ccc(C(=O)NNC(=O)c2ccc3c(=O)n4c(nc3c2)CCC4)cc1 | -2 | 17% | 11% | -10 | 27%
CCN(CC(=O)Nc1ccc(Br)cc1)C(=O)c1nc2nc(C)cc(C)n2n1 | · | · | -15% | · | ?
CC1(C)Cc2nc3sc4c(SCC(=O)O)ncnc4c3cc2CO1 | 2 | -6% | 0.83µM* | -7 | ?
CCOC(=O)N1CCN(S(=O)(=O)c2ccc(C(=O)Nc3sc4c(c3C(N)=O)CC(C)(C)NC4(C)C)cc2)CC1 | -5 | -4% | 12µM* | 20 | ?
COc1ccc(OC)c(C=Nc2ccccc2-c2nc3ccccc3[nH]2)c1 | 27* | -22% | ? | 45* | ?
Nc1nc(Nc2ccccc2)nc2c1ncn2[C@@H]1O[C@H](CO)[C@H](O)[C@H]1O | · | -3% | · | · | ·
COc1ccc(S(=O)(=O)NCC2CCCN(Cc3ccc(OC)cc3F)C2)cc1 (configuration not stated) | -2 | -4% | 9% | -5 | ?
NC(=O)c1c(NC(=O)c2c(F)cccc2F)sc2c1CCN(Cc1ccccc1)C2 | 8.3* | -38% | -3% | 19* | -10%
CC(=O)Nc1nc(-c2ccc3c(c2)OCO3)cs1 | 53* | -4% | 204% | 61* | 128%
O=C1c2ccccc2CN1CCNC(=S)NC1CCCCC1 | 31* | · | -11% | 45* | 0%
CCOC(=O)CCc1c(C)c2ccc(OCc3ccc([N+](=O)[O-])cc3)cc2oc1=O | -4 | 1% | 37% | -10 | 0%
Cc1ccc(NC(=O)CSCC(=O)Nc2ccc(N3CCOCC3)c(Cl)c2)cc1 | 1 | 0% | ? | 41 | -26%
Cc1cc(C(=O)CN2C(=O)c3ccccc3C2=O)c(C)n1Cc1cccs1 | 26* | -4% | 69% | 12 | 6%
Cc1ccc(C)c(NC(=O)COc2cccc3c2CCN(Cc2ccccc2C)C3=O)c1 | 2 | 6% | ? | -11 | 10µM*
CCOc1ccc(CNC(=O)Nc2ccccc2)cc1 | 22* | -6% | 11%[0.00184 µM] | 48* | 27%
SMILES | CHX counter | NS1 function inh | Pf growth 48h | Shiga inhibitor | Pf growth 96h
O=C(NC1CCC(=O)N(CCSc2ccccc2)CC1)OCc1ccccc1 (configuration not stated) | -2 | 2% | 13% | -1 | ?
CC(C)CC(=O)Nc1cccc2c1C(=O)N(c1ccccc1)C2=O | -3 | -8% | -16% | 7 | -15%
Cc1c(CCC(=O)NCCCCCC(=O)O)c(=O)oc2c(C)c3oc4c(c3cc12)CCCC4 | 4 | 7% | -10% | 19 | ?
CN(C)C(CNc1ncnc2sc3c(c12)CCCC3)c1ccco1 (configuration not stated) | 15* | · | -5% | 20 | 8%
C=CCn1c(SCC(=O)N2CCOCC2)nc(O)c(Cc2ccccc2)c1=O | -5 | 0% | 2% | -2 | 27%
CC1=C([N+](=O)[O-])C(c2ccccc2)C2=C(N1)c1ccccc1C2=O (configuration not stated) | -1 | 4% | · | -13 | 2.9µM*
Cc1cc(CN2C(=O)c3ccccc3C2=O)cc(N2CCOCC2)c1 | -4 | 15% | · | 2 | ?
CCc1sc(N(C(=O)Cc2ccccc2)c2ccccc2)nc1-c1ccccc1 | -4 | 4% | 13µM* | -11 | ·
O=C(c1ccc2c(=O)n3c(nc2c1)CCCCC3)N1CCN(C(c2ccccc2)c2ccccc2)CC1 | -2 | 11% | · | -2 | 1.9µM*
CCc1ccc(OCc2nnc(SCCN3CCOCC3)n2C)cc1 | -1 | -2% | -22% | 32 | 113%
Cc1ccc(C(c2c(C)[nH][nH]c2=O)c2c(C)[nH][nH]c2=O)cc1 | -1 | -37% | ? | -2 | 54%
CC(C)CC(=O)Nc1ccc2c(c1)nc(CCN1CCCCC1)n2C | -5 | 2% | ? | -12 | 13µM*
O=C(O)CC1SC(=Nc2ccc(O)cc2)NC1=O (configuration not stated) | 16 | · | 4% | 27 | 41%
CCC(C)n1c(-c2ccco2)nc2nc3ccccc3nc21 (configuration not stated) | 14 | -29% | ? | 6 | 10µM*
CCOC(=O)C1CCCN(C(=O)c2cc(S(=O)(=O)N3CCCCC3)ccc2Cl)C1 (configuration not stated) | · | · | ? | · | 10µM*
CCc1ccc2nc(N(CCCN(C)C)C(=O)c3ccc(S(=O)(=O)N4CCCc5ccccc54)cc3)sc2c1 | -1 | 6% | ? | -6 | ?
Nn1c(CSc2ccccn2)nc2ccccc2c1=O | 44* | -9% | · | 83* | ?
O=C(N/N=C1\CCCc2ccccc21)c1ccccc1Cl | 36* | -3% | 52% | 63* | 60%
CCNc1nc(NC(C)C)nc(Oc2ccc(OCCOc3ccc(C)cc3)nn2)n1 | -2 | -46% | ? | 13 | 12µM*
c1ccc(CCc2ccccc2-c2nc(-c3ccccn3)no2)cc1 | 20 | -67% | ? | 26 | ·
CCOc1ccc(CCNC(=O)C2CCN(S(=O)(=O)CC)CC2)cc1OCC | -1 | -8% | 50% | -11 | 2.6µM*
CCOc1ccc(C(=O)Nc2ccc3c(c2)OCCO3)cc1 | 34* | -19% | 123% | 49* | 429%
Cc1cc([N+](=O)[O-])nn1CC(=O)N1CCc2ccccc2C1 | -1 | 0% | · | -16 | 12%
Cc1ccc2nc(-c3cccnc3SCC(=O)N3c4ccccc4CC3C)[nH]c2c1 (configuration not stated) | 31* | 25% | ? | 136* | ?
Cc1ccccc1C(=O)c1cccn1CC(=O)NCc1ccc2c(c1)OCO2 | 23* | -62% | 16% | 51 | ?
O=C(NC1CC1)C1CCN(C(=O)c2ccc(Cl)cc2Cl)CC1 | -8 | -2% | 10% | -16 | ?
COc1ccc(Nc2cc(C)nc(NCc3ccccc3)n2)cc1 | 1 | -34% | 0.47µM* | 22 | 1.7µM*
OC[C@@H]1CCCN1Cc1cn(-c2ccccc2)nc1-c1ccc2c(c1)OCO2 | 0 | -10% | 13µM* | 19 | 357%
O=C(CCn1c(=O)oc2ccccc21)NCCN1CCOCC1 | 4 | 2% | 73% | 18 | 9%
